This is an account of results in PubChem BioAssay (NCI).

“And” between values parts separate entries of the source, which are not always exact repeats. Identical values can stand only once. This is part of a sample that, as a whole, favours compounds with a hit. Of some 83,000 tested, about 20% had one in any assay.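 Testing used 96-well plates and a 48-hour single-concentration exposure. Example: -40 means 40% of the starting cells died.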 The source made the active and inactive calls. Rule for the calls: active = growth percent below 10; inactive = the rest.

In this assay the test system is MDA-MB-468 breast. As to the kind of experiment: NCI-60 one-dose screen, 48 h (100 = growth as untreated, 0 = no growth, -100 = all killed). The note with it: 10 µM unless noted.
Consider `Cc1oc2nc[nH]c(=O)c2c1C(=O)/C=C/c1ccc(Cl)cc1`, for which the growth is 10.6% (inactive).
Take `C=C1C(=O)O[C@@H]2C3C(=C(C)CC[C@@H]12)CC1O[C@]13C` (stereo not given in full): the growth is 19.3% [6.75 µM] (inactive).
To `O=C(/C=C/C12c3ccccc3C(c3ccccc31)C1C(=O)NC(=O)C12)c1ccccn1` (stereo not given) belongs -13.1% (active); to `COc1ccc(/C=N/OCC(O)CN2CCC(O)CC2)cc1OC1CCCC1` (stereo not given), 117% (inactive).
Regarding `COc1cc2c(cc1NC(=O)C(Cl)Cl)-c1ccc(NC(=O)C(Cl)Cl)cc1C2`, the growth was -58.3% (active).
For the molecule `CC(C)N(CCCC#N)C(C)C`, the growth was 104% (inactive).
In the case of `Cc1nc2ncnc(Cl)c2[nH]1` it was 105% (inactive); in that of `CC1(C)CC[C@]2(C(N)=O)CC[C@]3(C)C(=CC[C@@H]4[C@@]5(C)C/C(=C/c6cccnc6)C(=O)C(C)(C)[C@@H]5CC[C@]43C)[C@@H]2C1`, -17.1% [100 µM] (active); in that of `CC(=O)Nc1c(Br)cc2c(c1Br)Cc1cc(Br)ccc1-2`, -35.2% (active).
In the case of `COc1ccc(CN2c3ccccc3Oc3ccccc32)cc1O` it was 6.51% (active); in that of `CN1CCN(c2ccc(-c3ccc4ncc(C#N)c(Nc5ccc(F)c(Cl)c5)c4c3)cn2)CC1`, 10.6% (inactive).
To `COC(=O)CCC1=C(C)/C(=C/c2[nH]c(-c3ccc[nH]3)cc2OC)N=C1C` belongs 45.2% (inactive); to `Cc1ccc(Cn2c(-c3cccs3)nc3ccccc32)cc1`, 67.5% (inactive).
Turning to `COc1ccc2c(c1)c(/C(O)=C1\COC(=O)C1=O)cn2Cc1ccc(F)cc1`, the growth is 100% (inactive).
To `CC(C)c1cc(CNc2nc(Nc3cc(C4CC4)[nH]n3)cc(N3CCN(C)CC3)n2)on1` belongs -34.8% (active).
In the case of `Cc1cc(N2CCOCC2)nc(N(CCCNc2ccnc3cc(Cl)ccc23)Cc2ccco2)n1` it was 21.7% (inactive).
In the case of `N#Cc1c(-c2ccc(Cl)cc2)nc(NN=Cc2ccc[nH]2)nc1N1CCOCC1` it was 78.2% (inactive).
As for `CCN(CC)CCn1c(=O)c2cc(OC)c(OC)cc2c2ccc3cc4c(cc3c21)OCO4`, the growth was -13.5% (active).
`CCC(C)C1(C2CCCC2)NC(=O)NC1=O` (stereo not given): the growth is 115% (inactive) and 121% (inactive).
In the case of `Cc1cc(C)c(S(=O)(=O)N2CCN(c3cc4c(cc3F)c(=O)c(C(=O)O)cn4C3CC3)CC2)c(C)c1`, the growth was 65.1% (inactive).
To `Clc1ccc(-c2cnc3nonc3n2)s1` belongs 49.6% (inactive); to `CCOC(=O)C1=C(C)NC(=O)NC1c1cccs1` (stereo not given), 102% (inactive); to `Cc1nn(C)c2ncnc(Nc3ccccc3Br)c12`, 107% (inactive).
Take `CCN(CC)S(=O)(=O)c1ccc(S(=O)(=O)N2CCC[C@@H](C(=O)N3CCN(c4nc(C(C)C)no4)CC3)C2)cc1`: the growth is 12.4% (inactive).
For `Oc1c(CN2CCOCC2)cc(COCc2ccccc2)c2cccnc12`, the growth was 12.1% (inactive).
